High-throughput results deposited in PubChem BioAssay by several laboratories.
Peg3 promoter – Peg3 promoter-driven luciferase inhibitors, primary screen, cell-based, HeLa, luciferase luminescence | HeLa PEG-Prom luciferase reporter, overnight | inhibition, % at 20 µM | hit rate 1.7% among 360,000 | AID 588405, 2011;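 active means inhibition of at least 50% at 20 µM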
MITF TRPM1 inh – inhibitors of MITF-dependent TRPM1 promoter reporter, primary screen, cell-based, SK-MEL-5, single point, luciferase; SK-MEL-5 TRPM1 promoter luciferase, 24 h; inhibition, % at 12.5 µM; hit rate 0.83% among 330,000;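 active means mean inhibition across replicates of 60% or more, whatever share of single replicates reaches that level; inconclusive means some that reach 60%, reason not given; inactive means mean inhibition across replicates below 60%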
ABHD5 PLIN5 PPI – ABHD5-PLIN5 interaction inhibitors, primary screen, cell lysate, split luciferase complementation, luminescence; Perilipin-5 (Homo sapiens) + 1-acylglycerol-3-phosphate O-acyltransferase ABHD5 (Homo …; Split G. princeps luciferase complementation, 4 h; AID 602281, 2012; inhibition, % at 4 µM; hit rate 0.78% among 360,000;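 active means inhibition above the mean inhibition across every tested compound plus 3 SD, cut at about 22% in these data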;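 further: 0% = DMSO only wells and the 100% control is not disclosed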
Target sequence (Q00G26 whole entry, looked up): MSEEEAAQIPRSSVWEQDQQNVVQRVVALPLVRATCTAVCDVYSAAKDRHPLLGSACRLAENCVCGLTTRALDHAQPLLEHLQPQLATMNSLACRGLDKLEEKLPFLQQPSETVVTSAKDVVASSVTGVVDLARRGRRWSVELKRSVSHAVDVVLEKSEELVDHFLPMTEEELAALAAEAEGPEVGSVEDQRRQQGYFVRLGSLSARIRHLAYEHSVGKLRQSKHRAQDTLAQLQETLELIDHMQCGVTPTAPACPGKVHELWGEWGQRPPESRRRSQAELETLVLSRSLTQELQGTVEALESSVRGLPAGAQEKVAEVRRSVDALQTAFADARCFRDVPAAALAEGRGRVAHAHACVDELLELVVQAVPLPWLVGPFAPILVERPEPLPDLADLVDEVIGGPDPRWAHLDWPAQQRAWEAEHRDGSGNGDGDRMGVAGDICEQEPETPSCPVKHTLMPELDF
Target sequence (Q8WTS1 whole entry, looked up): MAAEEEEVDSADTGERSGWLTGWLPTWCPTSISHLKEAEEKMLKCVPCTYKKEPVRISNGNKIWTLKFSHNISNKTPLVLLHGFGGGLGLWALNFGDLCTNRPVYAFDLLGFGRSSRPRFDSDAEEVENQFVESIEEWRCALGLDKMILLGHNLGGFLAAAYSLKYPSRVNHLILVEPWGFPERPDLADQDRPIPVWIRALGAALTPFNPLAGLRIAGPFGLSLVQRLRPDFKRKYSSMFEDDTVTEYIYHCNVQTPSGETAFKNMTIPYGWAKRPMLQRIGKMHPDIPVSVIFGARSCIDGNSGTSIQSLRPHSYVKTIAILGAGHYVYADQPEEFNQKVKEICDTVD
HIF-2a inh – HIF-2a reporter inhibitors, primary screen, luminescence, 786-0 RCC cells. 786-0 RCC cells HIF-2a reporter, luciferase luminescence, overnight. hit rate 0.72% among 360,000. inhibition, % at 18.8 µM;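 active means inhibition of the luminescence signal of 40% or more relative to plate controls, in a single-dose primary screen at 18.75 µM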
KKLEB cytotox – cytotoxicity in KKLEB CF airway cells, primary screen, cytotoxicity control for CF NF-kB inhibitor project, cell-based, uHTS, fluorescence assay plates; hit rate 0.36% among 360,000; activity change (cytotoxicity), % at 5 µM; KKLEB CF airway cells viability, ATPlite luminescence, overnight; active compounds read low; cells stimulated with P. aeruginosa culture filtrate;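 active means corrected activity change at or below -50% at 5 µM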
CF NFkB block – inhibitors of PAF-induced NF-kB signaling, primary screen, cell-based, GFP fluorescence, uHTS. KKLEB NF-kB-GFP reporter, GFP fluorescence overnight. inhibition, % at 5 µM. hit rate 0.86% among 360,000. AID 588850, 2011;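 active means at least 50% inhibition at 5 µM, scaled per plate between neutral and stimulator controls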;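 further: PAF is a Pseudomonas aeruginosa culture filtrate used as stimulus; plate controls were PAF-stimulated DMSO wells for no effect and unstimulated DMSO wells for full effect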
The depositor's hits bear a star; ? = inconclusive; · = no result given. Most compounds without a hit are left out; they make up all but 3% or so of the library.

SMILES	Peg3 promoter	MITF TRPM1 inh	ABHD5 PLIN5 PPI	HIF-2a inh	KKLEB cytotox	CF NFkB block
Cc1c(C(=O)OCc2ccccc2)[nH]c2c1C(=O)CC(c1ccco1)C2 (stereo unspecified)	-7	18	14	-28	-30	57*
Cc1nc(N)ncc1CCC1OCCO1	-7	·	-10	-4	17	-24
COc1cc(NC(=O)c2ccc([N+](=O)[O-])o2)ccc1NC(=O)c1ccco1	57*	84*	-12	-45	-15	10
COc1ccccc1N(C)S(=O)(=O)c1ccc(C(=O)Nc2nccs2)cc1	10	4	-13	-2	-50*	-13
O=C(CSCC(=O)Nc1ccccc1)N/N=C/c1c(O)ccc2ccccc12	52*	69*	3	5	-15	27
O=C(Nc1nc(-c2ccco2)c(-c2ccco2)s1)C1CC(=O)N(c2ccc3c(c2)OCCO3)C1 (stereo unspecified)	13	13	33*	16	9	-35
COC(=O)C(Nc1ccccc1Cl)(c1cc(C)c(O)c(C)c1)C(F)(F)F (stereo unspecified)	27	27	-3	6	12	-1
COc1cc2c3nnc(-c4ccc(F)cc4)c-3cn(Cc3ccccc3F)c2cc1OC	110*	92*	14	26	0	-63
Cc1c2cnccc2c(C)c2c1oc1ccccc12	-254	-8	10	-151	22	-105
CN(C)CCCN(C(=O)c1ccc(S(=O)(=O)N2CCc3ccccc32)cc1)c1nc2c(Cl)cccc2s1	35	?	18	6	-26	31
Cc1cc2c(cc1C)-n1nnnc1C(N1CCN(C(=O)OCc3ccccc3)CC1)C(=O)N2 (stereo unspecified)	·	·	6	0	·	·
Cc1ccc(-n2c(C)cc(C(=O)COc3cccnc3[N+](=O)[O-])c2C)cc1	36	43	-5	59*	-22	-2
O=C1C(C2=NC(c3ccccn3)C3C(=O)N(c4ccc(Cl)cc4Cl)C(=O)C23)=C(O)c2ccccc21 (stereo unspecified)	51*	90*	4	16	-39	53*
Cc1nc(NC(=O)c2ccc(-c3cc4ccccc4oc3=O)cc2)ccc1Br	82*	0	2	9	-1	4
CCCCN(C)CCCNC(=O)c1cc(-c2cccnc2)nc2ccccc12	4	-3	6	7	1	7
CCOC(=O)c1ccccc1NC(=O)c1cn(-c2ccc(C)c(C)c2)c(=O)c2ccccc12	47	1	-5	18	-3	26
COc1ccccc1N1CCN(CCCNC(=O)Nc2ccccc2C)CC1	10	2	-4	0	4	-2
O=C(NCc1ccccc1)C1=C[C@@H](C2CC2)C[C@@H](OCc2ccc(CO)cc2)O1	-5	-15	-20	-22	-5	-16
COc1ccc(C(=O)c2c(C(F)(F)F)oc3c2C(=O)c2ccccc2C3=O)cc1OC	89*	90*	3	4	-65*	88*
COc1ccc(-c2ccc3[nH]c4c(c3c2)CCN2C(=O)[C@@H]([C@H](C)O)[C@@H](N(C)C(=O)Nc3cc(Cl)cc(Cl)c3)C[C@@H]42)cc1	29	·	0	-21	10	13
O=C(OCCOc1ccccc1)c1cc(S(=O)(=O)N2CCOCC2)c(Cl)cc1Cl	-15	·	8	-15	-3	2
C=C(C)Cn1c(=O)c2c(nc3n2CC(C)CN3Cc2ccccc2)n(C)c1=O (stereo unspecified)	7	-24	-10	10	4	7
CC(NCC(O)COCCC12CC3CC(CC(C3)C1)C2)c1ccccc1 (stereo unspecified)	104*	57	11	2	-18	8
CCOc1cccc(C2/C(=C(/O)c3ccc4c(c3)CC(C)O4)C(=O)C(=O)N2Cc2ccncc2)c1 (stereo unspecified)	7	-4	-3	5	-23	-2
COc1cc(CNCCO)cc(Cl)c1OCc1ccc(Cl)cc1Cl	105*	7	18	5	-14	13
SMILES	Peg3 promoter	MITF TRPM1 inh	ABHD5 PLIN5 PPI	HIF-2a inh	KKLEB cytotox	CF NFkB block
Cc1ccc(CN=C2NC(=O)C(CC(=O)NCCc3ccccc3)S2)cc1 (stereo unspecified)	12	2	-9	9	-1	0
Cc1nc2ccccn2c1C(=O)N/N=C/c1ccc(CNC(=O)C(=O)Nc2ccccc2)o1	-22	-5	-1	-7	6	-23
Cc1cc(C)nc(Nc2nc(C(N)Cc3ccc(F)cc3)cs2)n1 (stereo unspecified)	-44	·	10	-6	2	-1
Cn1cc(C(=O)N/N=C/c2c(O)ccc3ccccc23)ccc1=O	42	69*	-2	-2	-4	-12
CNS(=O)(=O)c1ccc2c(c1)NC(=O)C1CCCN21 (stereo unspecified)	81*	3	-14	18	8	-30
CCOc1ccc(-c2ccc(SCC(=O)Nc3nnc(CC)s3)nn2)cc1	-242	-69	1	-176	-25	-3
COc1cc(NS(=O)(=O)c2ccc(N/C=C(\C#N)c3nc4cc(Cl)ccc4o3)cc2)nc(OC)n1	-17	77*	-2	6	-17	-64
COc1ccc(CCNC(=O)CCNS(=O)(=O)c2cccc(Cl)c2)cc1OC	-147	-7	2	-52	-27	19
O=C(NCCN1C(=O)S/C(=C\c2ccccc2F)C1=O)C1=COCCO1	-19	11	8	3	-12	-5
COc1ccccc1CN1C[C@@H]2C[C@@H](c3ccc(Cl)cc3)N3CCC[C@@]23C1=O	-3	3	2	27	13	-8
COc1ccc(NC(=O)c2cc(-c3cc(C)cc(C)c3O)n[nH]2)cc1Cl	61*	2	-1	-12	-4	33
C[C@@H]1CN([C@@H](C)CO)C(=O)CCCn2nncc2CO[C@@H]1CN(C)S(=O)(=O)c1ccc(C#N)cc1	-6	·	-4	4	10	-46
CC1=NC(=O)C(N=Nc2cccc(C(=O)O)c2)N1c1ccccc1 (stereo unspecified)	47	81*	0	54*	-1	2
CC(NCc1cccnc1)c1ccccc1 (stereo unspecified)	5	-9	4	13	0	-6
CN(c1ccccc1)S(=O)(=O)c1cc(C(=O)NCc2ccco2)ccc1Cl	-1	·	1	10	1	-5
Cc1ccc(C)c2c1CCC(=Cc1ccccc1[N+](=O)[O-])C2=O	-18	·	-4	-26	-16	25
Nc1c(S(=O)(=O)c2ccccc2)c2nc3ccccc3nc2n1/N=C/c1cccc(O)c1	87*	15	-5	-15	21	-14
O=C(NCc1ccccc1)C1=C[C@H](C2CCCCC2)C[C@H](OCc2ccc(CO)cc2)O1	9	16	0	6	-53*	56*
CC(C)N(Cc1nccn1C)C(=O)c1cc(COc2ccc(F)cc2Cl)on1	8	-1	-7	-4	-6	22
